Shown is part of a subset that was picked to be rich in hits.
NOMO-1 viab = STK33 inhibitor candidate reducing NOMO-1 cell viability | NOMO-1 AML viability, CellTiter-Glo luminescence, 72 h | inhibition, % (no concentration beside the values) | hit rate 7.5% among 37,000; in the data active = inhibition above about 80%
ROS inducer = cancer cell ROS induction. AID 624156. hit rate 2% among 46,000. ROS induction (% of piperlongumine), % at 10 µM. U2OS ROS induction, H2DCF-DA fluorescence; in the data active = ROS induction above about 79%, passing the limit was not always enough;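 also: 0% = DMSO vehicle median and 100% = reference compound median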
Starred values were filed as active, the others as inactive; ? = inconclusive; . = no result shown.

SMILES | NOMO-1 viab | ROS inducer
CNC(=O)[C@H]1O[C@@H](n2cnc3c(NCc4cccc(I)c4)ncnc32)C(O)[C@H]1O (stereo partly drawn) | 9.7 | 4.5
C[C@@H]1CN([C@H](C)CO)C(=O)c2cccc(NS(=O)(=O)c3ccc(F)cc3)c2O[C@@H]1CN(C)Cc1ccc2c(c1)OCO2 | 12.5 | 1.6
O=C(CSc1ncccn1)Nc1cc(Cl)cc(Cl)c1 | 13.8 | 1.7
CCOC(=O)c1nnn2c1nc(Sc1nc3ccccc3o1)c1ccccc12 | 115.5* | 108.0*
CC(Sc1nc(N)cc(N)n1)C(=O)Nc1ccc(Cl)cc1 (stereo not drawn) | 17.0 | -3.8
C[C@@H]1CN([C@H](C)CO)C(=O)Cc2cc(NC(=O)Nc3ccc(C(F)(F)F)cc3)ccc2O[C@H]1CN(C)S(=O)(=O)c1cn(C)cn1 | 15.5 | -18.8
CCC(Sc1nc(C)cc(C)n1)C(=O)N1c2ccccc2Sc2ccccc21 (stereo not drawn) | 62.3 | -3.1
O=C(CCSc1nnc2scc(-c3ccc(Cl)cc3)n12)NCCc1ccccc1 | . | 21.5
COc1ccc(NC(=O)Nc2ccc3c(c2)C(=O)N([C@@H](C)CO)C[C@@H](C)[C@H](CN(C)C)O3)cc1 | 16.7 | -13.7
Cc1ccc(/C=N/N(C)S(=O)(=O)c2ccc(C)cc2)cc1 | ? | 95.1*
CCNS(=O)(=O)c1ccc(NC(=O)c2cc(-c3ccccn3)nc3c(C)c(C)ccc23)cc1 | 24.8 | .
COc1ccc(NC(=O)Nc2ccc3c(c2)C(=O)N([C@H](C)CO)C[C@H](C)[C@H](CN(C)Cc2ccc(C(=O)O)cc2)O3)cc1 | 1.7 | -5.2
COc1cc2c(cc1OC)CN(S(=O)(=O)c1ccc3c(c1)CCC(C)(C)O3)CC2 | . | -1.7
CCOC(=O)c1c(NC(=O)CN2C(=O)c3ccccc3C2=O)sc(C)c1C | -25.7 | .
COc1ccc(NC(=O)Nc2cccc3c2O[C@@H](CN(C)Cc2ccc(Cl)c(Cl)c2)[C@@H](C)CN([C@H](C)CO)C3=O)cc1 | 96.9* | 33.0
N#C/C(=C\Nc1cccc(Cl)c1)S(=O)(=O)c1ccc(Cl)cc1 | 84.3* | -5.7
Cc1ccc(OCC(=O)O)c(C)c1 | -9.7 | 11.5
COc1ccc(C(=O)CC2(O)C(=O)N(Cc3ccc(Cl)c(Cl)c3)c3ccccc32)cc1OC (stereo not drawn) | 43.4 | 6.5
CCCCn1c(SCC(=O)NCc2ccc(C)cc2)nc2ccc(N3CCOCC3)cc2c1=O | . | 18.9
O=C(COc1ccc(Cl)cc1Cl)Nc1ccc(Br)cc1C(=O)O | -17.5 | -7.6
Cc1sc(NC(=O)c2cc(-c3cccnc3)nc3ccccc23)c(C(=O)NC2CCCCC2)c1C | 97.9* | .
O=C(Nc1cccc2cccnc12)c1ccccc1S(=O)(=O)c1ccc([N+](=O)[O-])cc1 | 10.8 | .
On1onc2c3cc(-c4ccccc4)nc3ccc21 | 114.8* | -8.6
CN1C(=O)N(C)C(=O)C(CCc2ccncc2)(C2(C#N)CCCCC2)C1=O | . | 1.6
COc1ccc(CN(CCC(c2ccc3c(c2)OCO3)c2ccccc2OC)C(=O)c2ccco2)cc1 (stereo not drawn) | . | 40.4
SMILES | NOMO-1 viab | ROS inducer
COc1ccc(NC(=O)Nc2cccc3c2O[C@@H](CN(C)Cc2ccc(C(F)(F)F)cc2)[C@H](C)CN([C@H](C)CO)C3=O)cc1 | 84.4* | 23.1
C[C@@H]1CCCCO[C@@H](CN(C)Cc2ccc(C(=O)Nc3ccccc3N)cc2)[C@@H](C)CN([C@H](C)CO)C(=O)c2cc(NS(=O)(=O)c3cccs3)ccc2O1 | 138.5* | -1.3
C=CCNC(=O)[C@@H]1[C@H]2C(=O)O[C@H](c3ccccc3)[C@H](c3ccccc3)N2[C@H](c2ccc(OCCO)cc2)[C@@]12C(=O)N(C(=O)OCCOC)c1ccc(C#CCC(C(=O)OC)C(=O)OC)cc12 | . | 132.2*
COc1ccc(NC(=O)Nc2cccc3c2O[C@@H](CN(C)Cc2ccc4c(c2)OCO4)[C@@H](C)CN([C@H](C)CO)C3=O)cc1 | 89.2* | -16.4
CC(C)=CCc1c(O)c(CC=C(C)C)c2c(c1O)C(=O)CC(c1ccc(O)cc1O)O2 (stereo not drawn) | 116.4* | 37.8
C[C@H]1CN([C@@H](C)CO)C(=O)c2cc(NC(=O)C3CC3)ccc2O[C@H]1CN(C)Cc1ccc(-c2ccccc2)cc1 | 10.5 | -11.1
C[C@H]1CN([C@@H](C)CO)C(=O)c2cc(NC(=O)Nc3ccc4c(c3)OCO4)ccc2O[C@@H]1CN(C)Cc1ccc(C(F)(F)F)cc1 | 11.1 | 94.2*
COc1ccc([Si](C)(C)[C@@H]2[C@@H](CCn3cc(CCO)nn3)O[C@]3(C(=O)N(Cc4ccc(N5CCOC5=O)cc4)c4ccccc43)[C@H]2C)cc1 | . | 39.2
Oc1c(C(Nc2cccc(Cl)c2)c2cccnc2)ccc2cccnc12 (stereo not drawn) | 114.9* | -9.8
CCOc1ccc(C(Nc2cccc(C)n2)c2ccc3ccc(C)nc3c2O)cc1 (stereo not drawn) | 105.7* | 43.1
C[C@H]1CN([C@@H](C)CO)C(=O)c2cc(NC(=O)CCN3CCOCC3)ccc2O[C@@H]1CN(C)S(=O)(=O)c1cccs1 | -4.6 | 17.4
C[C@@H]1CCCCO[C@@H](CN(C)C(=O)Nc2ccc(C(F)(F)F)cc2)[C@@H](C)CN([C@H](C)CO)C(=O)c2cc(NC(=O)Nc3ccc4c(c3)OCO4)ccc2O1 | 58.3 | 26.0
Cc1ccc(S(=O)(=O)N(C)C[C@H]2Oc3c(NC(=O)Nc4ccc(C(F)(F)F)cc4)cccc3C(=O)N([C@H](C)CO)C[C@H]2C)cc1 | 84.5* | 11.2
C[C@@H]1CN([C@@H](C)CO)C(=O)c2cc(NS(=O)(=O)c3cccs3)ccc2O[C@H]1CN(C)Cc1ccc(C(=O)Nc2ccccc2N)cc1 | 28.8 | -10.4
Cc1ccc(S(=O)(=O)Nc2ccc3c(c2)CC(=O)N([C@H](C)CO)C[C@@H](C)[C@@H](CN(C)C(=O)Nc2ccc(F)cc2)O3)cc1 | 7.2 | -1.3
C[C@@H]1CN([C@@H](C)CO)C(=O)c2cccc(NC(=O)CCCCCC(=O)Nc3ccccc3N)c2O[C@@H]1CN(C)Cc1ccc(Oc2ccccc2)cc1 | 126.2* | 135.5*
CC1CCCC2OC2C(=O)c2c(O)cc(O)cc2CC(=O)O1 (stereo not drawn) | 14.6 | -6.3
CCOC(=O)/C(=C\Nc1ccc(F)c(Cl)c1)S(=O)(=O)c1ccc(Cl)cc1 | 38.6 | 20.9
Cc1ccc(S(=O)(=O)Nc2ccc3c(c2)C(=O)N([C@H](C)CO)C[C@H](C)[C@@H](CN(C)Cc2ccc(C(F)(F)F)cc2)O3)cc1 | 68.5 | 56.3
C[C@@H]1CN([C@H](C)CO)C(=O)c2cc(N(C)C)ccc2O[C@H]1CN(C)Cc1ccc(C(=O)Nc2ccccc2N)cc1 | . | 3.3
O=C1O[C@@H](c2ccccc2)[C@@H](c2ccccc2)N2[C@@H](c3ccccc3OCCO)[C@]3(C(=O)Nc4ccc(C#CC5(O)CCCCCC5)cc43)[C@@H](C(=O)NC[C@H](O)c3ccccc3)[C@H]12 | . | 60.1
COc1ccc(CN(C)C[C@H]2Oc3ccc(NS(=O)(=O)c4ccc(Cl)cc4)cc3C(=O)N([C@@H](C)CO)C[C@@H]2C)cc1 | 14.6 | 35.0
COc1ccc(NC(=O)Nc2ccc3c(c2)CC(=O)N([C@H](C)CO)C[C@@H](C)[C@H](CN(C)Cc2ccc(Cl)c(Cl)c2)O3)cc1 | 85.1* | 20.7
CSc1sc(/C(C)=N\O)c2c1/C(=N\O)CC(C)(C)C2 | 41.1 | 5.7
Cc1ccc(S(=O)(=O)N(C)C[C@H]2Oc3c(NC(=O)Nc4ccc(F)cc4)cccc3C(=O)N([C@@H](C)CO)C[C@@H]2C)cc1 | 35.3 | 19.6
Cc1coc(C)c1C(=O)CC1(O)C(=O)N(Cc2cccc3ccccc23)c2ccccc21 (stereo not drawn) | 40.0 | 6.6
COC(=O)c1ccc(NC(=O)CCC(=O)c2ccc(Br)cc2)cc1 | 13.4 | .
C[C@@H]1CN([C@H](C)CO)C(=O)c2cccc(NC(=O)CCCCCC(=O)Nc3ccccc3N)c2O[C@@H]1CN(C)Cc1ccc(Oc2ccccc2)cc1 | 139.8* | 9.1
CN(C)c1ccc(C(=C2C=CC(=[N+](C)C)C=C2)c2ccc(N(C)C)cc2)cc1 | 111.8* | 341.0*
